Bioassay records from PubChem BioAssay.
Shown are actives, neighbours in structure and some others; about 10% of the full set was active somewhere.
HP1b chromo inh: blocks HP1-beta chromodomain binding to methylated histone tails; P83916; AlphaScreen HP1-beta / biotin-H3K9me3 peptide binding; Potency, µM (titrated, usually from 114 µM), inactives show at the highest dose activity change, negative = inhibition, usual class: inhibitors; 0.56% of 390,000 active; note: potency is the fitted concentration of half-maximal effect; nearly all actives have a fitted effect of over 70% in size
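HP1-beta protein (50 nM final) preincubated 30 min at room temperature with biotinylated H3(1-18)K9me3 peptide (50 nM) in PBS pH 7.4, 0.01% Tween-20, then compound added for 30 min. AlphaScreen streptavidin donor/nickel chelate acceptor beads (10 ug/mL final), 30 min dark, luminescence read.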
BAZ2B inh: inhibitors of human BAZ2B bromodomain. Q9UIF8. AlphaScreen BAZ2B-H3K14Ac peptide displacement. Potency, µM (highest dose often 114 µM), for inactives: at the top dose activity change, negative = inhibition, actives largely listed as inhibitors. 4.4% of 360,000 active; note: potency is the fitted concentration of half-maximal effect; % is set by controls: 0 for no effect and ±100 for the full control effect; nearly all actives have a fitted effect of over 60% in size
Target sequence (Q9UIF8 whole entry, looked up): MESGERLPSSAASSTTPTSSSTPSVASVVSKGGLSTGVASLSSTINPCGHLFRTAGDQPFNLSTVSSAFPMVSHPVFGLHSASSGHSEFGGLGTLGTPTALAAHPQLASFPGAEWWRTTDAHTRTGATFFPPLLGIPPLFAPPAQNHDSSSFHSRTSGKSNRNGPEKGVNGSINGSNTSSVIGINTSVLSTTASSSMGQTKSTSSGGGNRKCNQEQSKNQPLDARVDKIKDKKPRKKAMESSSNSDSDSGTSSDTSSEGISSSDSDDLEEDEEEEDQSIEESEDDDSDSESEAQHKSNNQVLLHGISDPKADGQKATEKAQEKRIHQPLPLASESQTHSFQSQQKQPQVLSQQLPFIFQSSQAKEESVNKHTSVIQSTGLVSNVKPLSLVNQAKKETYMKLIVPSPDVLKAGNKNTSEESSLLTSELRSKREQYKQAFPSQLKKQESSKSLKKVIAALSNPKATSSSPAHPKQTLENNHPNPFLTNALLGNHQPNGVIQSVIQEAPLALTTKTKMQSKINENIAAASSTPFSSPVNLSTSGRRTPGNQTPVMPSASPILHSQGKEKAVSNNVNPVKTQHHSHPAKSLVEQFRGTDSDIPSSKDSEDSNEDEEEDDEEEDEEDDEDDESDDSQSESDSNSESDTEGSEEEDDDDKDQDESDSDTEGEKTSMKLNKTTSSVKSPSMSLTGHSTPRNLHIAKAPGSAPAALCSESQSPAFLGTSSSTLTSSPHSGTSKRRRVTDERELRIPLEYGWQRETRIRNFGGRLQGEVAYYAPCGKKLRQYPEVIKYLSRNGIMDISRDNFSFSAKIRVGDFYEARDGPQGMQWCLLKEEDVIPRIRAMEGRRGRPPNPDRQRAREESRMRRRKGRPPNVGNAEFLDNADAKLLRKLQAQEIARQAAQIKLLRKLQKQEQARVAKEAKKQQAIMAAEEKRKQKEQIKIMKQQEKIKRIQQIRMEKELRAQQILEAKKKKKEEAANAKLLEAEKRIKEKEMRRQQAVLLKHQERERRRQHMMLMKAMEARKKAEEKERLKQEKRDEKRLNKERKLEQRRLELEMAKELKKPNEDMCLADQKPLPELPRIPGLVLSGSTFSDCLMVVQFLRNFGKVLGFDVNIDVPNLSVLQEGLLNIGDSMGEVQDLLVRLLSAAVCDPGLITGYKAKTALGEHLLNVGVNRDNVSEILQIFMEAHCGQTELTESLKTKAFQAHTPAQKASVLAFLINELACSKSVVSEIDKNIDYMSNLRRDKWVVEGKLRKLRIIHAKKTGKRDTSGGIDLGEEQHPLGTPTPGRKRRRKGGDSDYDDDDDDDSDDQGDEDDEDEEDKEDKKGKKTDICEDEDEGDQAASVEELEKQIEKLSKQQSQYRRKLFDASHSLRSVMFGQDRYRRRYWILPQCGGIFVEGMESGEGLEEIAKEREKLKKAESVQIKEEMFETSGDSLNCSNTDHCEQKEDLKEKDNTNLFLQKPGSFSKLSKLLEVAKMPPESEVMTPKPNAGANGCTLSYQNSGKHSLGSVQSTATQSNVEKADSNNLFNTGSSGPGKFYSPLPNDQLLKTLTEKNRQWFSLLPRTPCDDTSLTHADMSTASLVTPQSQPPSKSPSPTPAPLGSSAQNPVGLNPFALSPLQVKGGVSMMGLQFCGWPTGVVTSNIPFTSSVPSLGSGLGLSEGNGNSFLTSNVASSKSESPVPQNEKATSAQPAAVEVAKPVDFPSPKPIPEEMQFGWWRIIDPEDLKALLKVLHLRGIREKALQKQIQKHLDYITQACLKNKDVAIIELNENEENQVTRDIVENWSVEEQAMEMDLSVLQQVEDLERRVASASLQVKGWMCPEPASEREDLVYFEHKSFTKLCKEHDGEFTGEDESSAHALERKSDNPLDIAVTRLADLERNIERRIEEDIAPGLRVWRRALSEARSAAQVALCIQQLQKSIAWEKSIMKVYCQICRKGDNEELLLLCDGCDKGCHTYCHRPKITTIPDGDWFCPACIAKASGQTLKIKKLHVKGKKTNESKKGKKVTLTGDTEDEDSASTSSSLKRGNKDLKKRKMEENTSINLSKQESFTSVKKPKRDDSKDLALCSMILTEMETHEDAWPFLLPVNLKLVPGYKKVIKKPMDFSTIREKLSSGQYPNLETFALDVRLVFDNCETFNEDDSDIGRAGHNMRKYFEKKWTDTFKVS
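BAZ2B 50 nM plus b-H3(5-23)K14Ac 50 nM, PBS pH 7.4/0.01% Tween-20, 30 min RT; compound added (max 110 uM), 30 min RT; streptavidin donor/Ni-chelate acceptor beads 10 ug/mL final, 20 min dark; AlphaScreen read.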
Six1-Eya2 blk: Six1/Eya2 interaction inhibition; Q15475+O00167; AlphaScreen GST-Six1/His-Eya2 binding, biochemical; stronger effect = lower value; AID 651725; activity change, % (concentration not given with the values); 0.56% of 360,000 active; in the data active = activity change below about -65%; inconclusive = mostly about -30% to -63%; note: % is set by controls: 0 for no effect and ±100 for the full control effect
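Homogeneous AlphaScreen proximity assay pairing GST-Six1 with His-tagged Eya2 (added as 5X mix: 250 nM and 500 nM) in 50 mM Tris pH 8.0, 300 mM NaCl, 1 mM TCEP. Glutathione donor and nickel acceptor beads; 1 h, 37 °C, dark.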
JMJD2A Tudor: blocks the human JMJD2A Tudor domain | AlphaScreen JMJD2A-Tudor / H3K4me3 peptide binding | O75164 | 4.4% of 390,000 active | AID 504339 | Potency, µM (series often up to 114 µM), for the others: top-dose activity change, negative = inhibition, most hits filed as inhibitors; note: potency is the fitted concentration of half-maximal effect; % is set by controls: 0 for no effect and ±100 for the full control effect; nearly all actives have a fitted effect of over 50% in size
CtBP-E1A inh: inhibitors of CtBP/E1A interaction | activity change, % (concentration not given with the values) | 0.49% of 340,000 active | AlphaScreen GST-E1A/His-CtBP binding, 1536-well; stronger effect = lower value; in the data active = activity change below about -65%; inconclusive = mostly about -30% to -63%; note: % is set by controls: 0 for no effect and ±100 for the full control effect
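AlphaScreen with 125 nM GST-E1A and 125 nM His-CtBP (5X stocks) in Tris pH 8.0, 300 mM NaCl, BSA, Tween 20, TCEP. Compounds preincubated 2 h at 37 deg C, then glutathione donor/nickel acceptor beads added for 1 h at 37 deg C in dark.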
G9a block: G9a (human) methyltransferase inhibition | Q96KQ7 | G9a H3K9 monomethylation, AlphaScreen, 2 h | Potency, µM (top dose mostly 102 µM), without a hit: at the highest dose activity, negative = inhibition, hits mostly inhibitors | 8.8% of 350,000 active | AID 504332; note: potency is the fitted concentration of half-maximal effect; % is set by controls: 0 for no effect and ±100 for the full control effect; nearly all actives have a fitted effect of over 75% in size
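Compounds were preincubated with 20 nM G9a for 15 min, after which biotinylated H3K9 peptide (500 nM) and SAM (20 uM) started a 2 h room-temperature reaction. Monomethylated product was quantified by antibody-based AlphaScreen chemiluminescence.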
Numbers without * were called inactive; ? = inconclusive; . = not tested or not shown; ! = not active in a repeat; [ ] = dose if it differs, or a comment. Unless noted, calls come from the whole dose curve; as a rule, active = well fitted inhibition curve with a large enough effect; inconclusive = small, poorly fitted or top-dose-only effect; inactive = no such curve, though single readings can be large or run the other way.

SMILES	HP1b chromo inh	BAZ2B inh	Six1-Eya2 blk	JMJD2A Tudor	CtBP-E1A inh	G9a block
Nc1c(C(=O)Nc2ccc(OC(F)(F)F)cc2)sc2nc3c(cc12)N1CCC3CC1	69%	3%	.	-21%	.	0%[59 µM]
CC[N@+]1(C)CCC[C@@H](OC(=O)C(O)(c2ccccc2)c2ccccc2)C1	.	.	.	.	.	14%[21.5 µM]
CCCOC(=O)c1cc2c(cn1)[nH]c1ccccc12	.	.	.	.	.	14%[59 µM]
CN(Cc1ccc(OC(F)F)cc1)C(=O)c1ccccc1Sc1ccccc1C#N	47%	.	2	7%	0	.
Oc1ccc(CC2CC3CCN2CC3)cc1O (configuration not stated)	-30%	-2%	-3	28µM*	3	?
C=C1C(=O)O[C@@H]2C[C@@H](C)[C@@H]3C=CC(=O)[C@@]3(C)[C@@H](O)[C@H]12	40%	1%	-4	-14%	-6	11µM*!
CN(C)C(=O)Oc1ccc[n+](C)c1	32%	5%	5	-5%	-1	4%[59 µM]
CCOc1ccc2nc(N=Nc3c(O)[nH]c(=O)[nH]c3=O)sc2c1	-6%	45µM*	-1	-11%[11.4 µM]	-1	.
CC[C@@H]1CN2CCc3cc(OC)c(OC)cc3[C@H]2C[C@@H]1C[C@H]1NCCc2cc(OC)c(OC)cc21	.	.	.	.	.	2%[21.5 µM]
Cc1ccc2c(c1)CC1(CN2C)C(=O)NC(=O)N(c2cc(C)ccc2C)C1=O (configuration not stated)	67%	3%	-3	-29%	1	5.6µM*
CCCOC(=O)Nc1ccc([As](=O)(O)O)cc1NC(=O)OCCC	43%	-7%	25	6%	-7	39%[0.501 µM]
C[C@H](CO)N1C[C@H](C)[C@@H](CN(C)C(=O)Nc2ccc(C(F)(F)F)cc2)Oc2c(NS(=O)(=O)c3cccs3)cccc2C1=O	39%	.	4	-7%	3	.
Clc1ccc(CC[C@H](Cn2ccnc2)Sc2c(Cl)cccc2Cl)cc1	.	.	.	.	.	-6%[21.5 µM]
Nc1ncnc2c1ncn2[C@@H]1O[C@H](COP(=O)(O)CP(=O)(O)O)[C@@H](O)[C@H]1O	20%	.	0	79µM*	10	38%[59 µM]
CC(C)C[C@H]1C(=O)N2CCC[C@H]2[C@]2(O)O[C@](NC(=O)[C@@H]3C=C4c5cccc6[nH]c(Br)c(c56)C[C@H]4N(C)C3)(C(C)C)C(=O)N12	.	.	.	.	.	24µM*
CCCN(CCC)[C@H]1CCc2c(F)ccc(O)c2C1	.	.	.	.	.	50µM*
O=P(C(Cl)Cl)(N1CCCCC1)N1CCCCC1	.	5%	6	-1%	1	4%
O=P(/C(=N/O)N1CCCCC1)(N1CCOCC1)N1CCOCC1	24%	8%	-2	2%	12	56µM*
COc1ccc(NC(=O)N2CCC3(CC2)CCN(C(=O)Oc2ccccc2)CC3)cc1	.	.	.	.	.	13%[12.7 µM]
S=P(N1CCOCC1)(N1CC1)N1CC1	-7%	.	6	-18%	3	.
Clc1cccc(Cl)c1CN1CCN(c2ccccc2)CC1	?	35µM*	-11	3.2µM*	0	25µM*
CCOC(=O)c1ccc(N=Cc2c(O)n(-c3ccccc3F)c(=S)[nH]c2=O)cc1	36%	2%	-6	-1%	5	-8%[59 µM]
CC(=O)N[C@@H]1CCSC1=O	.	.	.	.	.	6%[21.5 µM]
C=CC[N+]1(C)CC[C@]23c4c5ccc(O)c4O[C@H]2C(=O)CC[C@@]3(O)[C@H]1C5 (some centres not stated)	?	-7%	0	?	9	1.6µM*
CN(Cc1ccccc1)C(=O)c1ccc(NC(=O)C2CCN(C(=O)OC(C)(C)C)CC2)cc1	-12%	.	-3	?	7	.
CN1/C(=C\C=Nc2ccccc2)C(C)(C)c2ccccc21	17%	?	4	-14%	-1	79µM*
C=CCN1C(=O)NC(=O)/C(=C\c2ccc(-c3ccccc3[N+](=O)[O-])o2)C1=O	5%	79µM*	-2	?	-8	22µM*
O=C1NC(=O)N(Cc2ccco2)C(=O)/C1=C\c1cccn1CCOc1ccc(Cl)cc1	7%	40µM*	-17	?	19	-6%[59 µM]
CCOc1cc2c(cc1OCC)-n1cccc1C(c1ccccc1O)NC2 (configuration not stated)	?	50µM*	-19	50µM*	-1	50µM*
CCOc1cc2c(cc1OCC)-n1cccc1C(c1c(O)cccc1OC)NC2 (configuration not stated)	-23%	45µM*	?	50µM*	-29	-12%[2.33 µM]
